The source of these data is PubChem BioAssay AID624167 (Sanford-Burnham Center for Chemical Genomics, 2012).

A short description of the assay: Peg3 promoter luciferase inhibitors, potency, dose response, cell-based, HeLa, CREF/GAPDH counter-screen panel (AID 624167). The settings on record: CREF/GAPDH counter-screens; run 2, dose range 1, at 100 µM (top of the series). For orientation: A counterscreen serves to expose hits that act by an unwanted route or on another target.
`Cc1ccc(-n2c(N)c(C(=O)Nc3c(C)n(C)n(-c4ccccc4)c3=O)c3nc4ccccc4nc32)cc1` displayed an inhibition of 81.3%.
Molecule `Clc1ccccc1/C=C/c1nc(-c2ccccn2)no1` yielded an inhibition of 96.2%.
Under `Cc1cc(NC(c2ccc(Cl)cc2)c2ccc3cccnc3c2O)no1` (stereo not drawn) stands 55.8%.
Then `C=CCn1c(C)cc(C(=O)COc2ccc(C)nc2[N+](=O)[O-])c1C`, with 51.8%; and `CC(=O)NC(c1ccc(Cl)cc1)c1ccc2cccnc2c1O` (stereo not drawn), with 64.1%; and `Oc1[nH]c2ccc(Br)cc2c1N=NC(=S)N1CCOCC1`, with 63.5%.
`Cc1ccccc1CNC(=O)C1CCCN(c2nnc(C)c3c(C)n(-c4ccccc4)nc23)C1` (stereo not drawn) registered an inhibition of 94.8%.
Under `CCCCC(=O)NC(c1ccccc1OC)c1ccc2cccnc2c1O` (stereo not drawn) stands 50.9%.
Under `Cc1oc(-c2ccc3c(c2)OCCO3)cc1C(=O)O` stands 97.9%.
Then `COCCCNC(=O)c1ccc(Cn2c(=O)c3ccccc3n(Cc3ccccc3C#N)c2=O)cc1`, with 25.1%; and `COc1ccc(-n2cc(-c3ccccc3)c3c(N4CCOCC4)ncnc32)cc1`, with 91.3%; and `O=C(Nc1ccccc1C(=O)Nc1nnc(C(F)(F)F)s1)c1ccccc1`, with 60.9%.
The molecule `CS(=O)(=O)c1ccc(-c2sc3ccccc3c2C#CCCO)cc1` yielded an inhibition of 81.8%.
Take `NC(C(=O)O)C1ON=C(Cl)C1O` (stereo not drawn): the inhibition stood at 70.1%.
Under `O=C(CCSc1nc2ccccc2s1)N/N=C/c1c(O)ccc2ccccc12` stands 0.467%; under `CN(O)C(=S)c1ccccc1`, 14.9%; under `O=C(/C=C/c1ccc(Cl)c([N+](=O)[O-])c1)c1ccc(O)cc1`, 99.5%.
Then `Cc1ccc(OCC(=O)c2cc(C)n(-c3ccccc3)c2C)c([N+](=O)[O-])n1`, with 65.4%; and `N=c1n(CC(=O)c2ccc([N+](=O)[O-])cc2)c2ccccc2n1Cc1ccc(Cl)cc1`, with 90.8%.
In turn, `COc1ccc(C(NC(C)=O)c2ccc3cccnc3c2O)c(OC)c1` (stereo not drawn) gave an inhibition of 0.125%.
`CC(=O)c1sc2c(c1OC(=O)c1ccc(Cl)cc1Cl)c(=O)n(-c1ccccc1)c(=S)n2-c1ccccc1` registered an inhibition of 79.3%.
Then `O=C(N/N=C\c1c(O)ccc2ccccc12)c1cncc(Br)c1`, with 72.8%; and `CN1CCC2(CC1)N=C(c1ccc(F)cc1)C(=S)N2C(=O)c1ccc(C(C)(C)C)cc1`, with 97.8%; and `NS(=O)(=O)c1ccc(CCNc2nn3c(-c4ccc(F)c(Cl)c4)cnc3s2)cc1`, with 75.5%.
Then `CCCCC(=O)NC(c1ccc(OC)cc1)c1ccc2cccnc2c1O` (stereo not drawn), with 20.5%; and `O=C(N/N=C\c1c(O)ccc2ccccc12)c1ccc(Cn2cccn2)o1`, with 34.2%; and `O=C(CNc1ccccc1)N/N=C/c1c(O)ccc2ccccc12`, with 63.7%.
Take `CC(=O)NC(c1ccc(Cl)cc1Cl)c1ccc2cccnc2c1O` (stereo not drawn): the inhibition amounted to 61.7%.
With `CC1=NOC(=O)/C1=C\c1ccc(-c2ccccc2Br)o1`, the inhibition is 98.7%.
`CN1OC[C@@H]2CN(S(=O)(=O)c3cccc(C(F)(F)F)c3)[C@H](c3ccc(-c4cc5ccccc5o4)cc3)C[C@@H]21` showed an inhibition of 70.9%.
With `Cc1ccc(/C=C2\SC(=S)N(CCCC(=O)Nc3ccccn3)C2=O)cc1`, the inhibition is 76.5%.
Then `COc1cc(CNCCCN2CCOCC2)cc(Br)c1OCc1ccc(Cl)cc1`, with 90.7%.
Then `O=[N+]([O-])c1nn(-c2ccc3c(c2)OCCO3)n(O)c1=Nc1ccc(Cl)cc1`, with 80.8%.

As usually defined, the inhibition is the relative decrease from the control value, in per cent.
